From PubChem BioAssay (NCI)
This is part of a sample that, as a whole, favours compounds with a hit. Of some 83,000 tested, about 20% had one in any assay.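 The endpoint reported here, percent growth, reads 100 for growth as untreated, 0 for no net growth and -100 for all cells dead.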 Active and inactive are the calls of the source. How the source made its calls: active means growth percent below 10; inactive means the rest.

System: HL-60(TB) leukemia
Assay: NCI-60 one-dose screen, 48 h (100 = growth as untreated, 0 = no growth, -100 = all killed)
Conditions: 10 µM unless noted

Row | SMILES | growth
1 | Cc1ccc(/C=C2\CNC/C(=C\c3ccc(C)cc3)C2=O)cc1 | -29.1% (active)
2 | CC1(O)CCC(Nc2cc(-c3ccc(C(F)(F)F)cc3)c(C#N)c3nc4ccccc4n23)CC1 (configuration not stated) | 63% (inactive)
3 | CCOc1nc(-c2ccccc2)cc2c(O)c(C(=O)N/N=C/c3ccc(O)cc3O)[nH]c(=O)c12 | 19.7% (inactive)
4 | CCn1cc(C(=O)N/N=C/c2ccc(Br)cc2)c(=O)c2cc(F)c(N3CCNC(C)C3)c(F)c21 (configuration not stated) | 48.7% (inactive)
5 | N=C(N)c1ccc(S(N)(=O)=O)cc1 | 94.9% (inactive)
6 | Cc1nc2cc(Nc3nc(Cl)nc(Nc4ccc(F)cc4)n3)ccc2n1Cc1ccccc1 | 53.2% (inactive)
7 | CCCCc1oc2ccccc2c1C(=O)c1ccc(O)cc1 | 68% (inactive)
8 | O=C(Nc1ccc(Nc2cc(Nc3ccccc3)ncn2)cc1)Nc1cc(C(F)(F)F)ccc1F | 106% (inactive)
9 | Cc1nc(C)c(-c2nn3c(-c4cccc(F)c4)nnc3s2)s1 | 107% (inactive)
10 | CN1CCN(c2ccc(C(=O)Nc3n[nH]c4ccc(Cc5cc(F)cc(F)c5)cc34)c(NC3CCOCC3)c2)CC1 | -57.1% (active)
11 | Cc1ccc(S(=O)(=O)c2ccc3[nH]c(=O)[nH]c(=O)c3c2)cc1 | 89.3% (inactive)
12 | COc1c(B(O)O)cccc1-c1cc(C)c2c(ccc3[nH]ncc32)n1 | 23.8% (inactive)
13 | C=C[C@H]1C[C@@H]2C[C@@H]3[C@H]4C/C=C\C(=O)NCCCC5NC(=O)C(=C(O)/C=C/[C@@H]4CC(=O)[C@H]3[C@@H]2[C@H]1C)C5=O (some centres not stated) | -76.5% (active)
14 | Cc1ccc(NC(=O)Nc2c(Cl)cccc2Cl)cn1 | 71.3% (inactive)
15 | Cc1cc(Cc2cc(C)cc(C(C)(C)C)c2O)c(O)c(C(C)(C)C)c1 | 59.3% (inactive)
16 | CCCCCC(CCC)COC(=O)c1ccc(OC)cc1 (configuration not stated) | 90.5% (inactive)
17 | CC(CNC(Cc1ccccc1)c1ccccc1)NC(Cc1ccccc1)c1ccccc1 (configuration not stated) | 26.2% (inactive)
18 | O=C1/C=C/[C@@H](O)[C@@H]2C[C@@H](O)C[C@H]2/C=C/CCC[C@H](CCc2ccc3ncccc3c2)O1 | -52.3% (active)
19 | Cc1c2cnccc2c(C)c2c1c1cc(C(=O)O)ccc1n2C | 5.27% (active)

Row | SMILES | growth
20 | Cc1cc(N=O)cc(C(C)(C)C)c1O | 99.6% (inactive)
21 | N#CC(C#N)N=Nc1cc(Cl)ccc1Cl | 85.2% (inactive)
22 | CC(C)CCCCCOC(=O)c1ccccc1SSc1ccccc1C(=O)OCCCCCC(C)C | 82.2% (inactive)
23 | C=C(C)[C@@H]1CC[C@]2(C(N)=O)CC[C@]3(C)[C@H](CC[C@@H]4[C@@]5(C)CC[C@H](O)C(C)(C)[C@@H]5CC[C@]43C)[C@@H]12 | 1.17% [100 µM] (active)
24 | CN(CCCCCl)P(=O)(OCc1ccc([N+](=O)[O-])o1)C(F)(F)c1ccc(CC(=O)NC[C@@H](O)/C=C\[C@@H](O)[C@H](CO)Cc2ccccc2)cc1 (some centres not stated) | 80.3% (inactive)
25 | Oc1ccc(/C=N/NC(=S)Nc2ccccc2)nc1 | -8.79% (active)
26 | COc1ccc(/C(C)=C(\c2ccc(Cl)cc2)c2ccc(OCCN3CCCCCC3)cc2)cc1 | 25.8% (inactive)
27 | O=C1/C(=C/c2ccccc2O)CC/C1=C\c1ccccc1O | 11.9% (inactive)
28 | CSc1nc(NCCN2CCOCC2)c(C#N)c(-c2cccc([N+](=O)[O-])c2)n1 | 100% (inactive)
29 | O=C1Nc2ccccc2C1(c1c[nH]c2ccccc12)c1c[nH]c2ccccc12 | 77.8% (inactive)
30 | CCN1C(=O)c2ccc3c4c(ccc(c24)C1=O)C(=O)N(CCCNCc1ccccc1OC)C3=O | -52.6% (active)
31 | COc1cc(/C=N/NC(=O)c2ccccc2Nc2cccc(C(F)(F)F)c2)cc(OC)c1OC | -5.58% (active)
32 | Cn1c(=O)c(C#N)c(-c2ccco2)n2c(S(=O)(=O)Cc3ccccc3)nnc12 | 103% (inactive)
33 | CCOc1ccc(Cc2nccc3cc(OCC)c(OCC)cc23)cc1OCC | 10.5% (inactive)
34 | C=C(C)[C@@H]1CC[C@]2(CO)CC[C@]3(C)[C@H](CC[C@@H]4[C@@]5(C)CCC(NCCc6ccc(O)cc6)C(C)(C)[C@@H]5CC[C@]43C)[C@@H]12 (some centres not stated) | -50.4% (active)
35 | Clc1ccc(Nc2ccnc(NCCCNc3ccnc4cc(Cl)ccc34)n2)cc1 | -72.3% (active)
36 | N#Cc1cnn(C(=O)c2nn(-c3ccc(Cl)cc3)cc2O)c1N | -50.1% (active)
37 | CCOc1ccccc1C(=O)/C=C/c1cc2ccccc2[nH]c1=O | -7.94% (active)
